Shown are actives, neighbours in structure and some others; about 2.3% of the full set was active somewhere.
Mcl1-Noxa inh – disrupts binding of human Mcl-1 to Noxa peptide; Q07820; TR-FRET Mcl-1/Noxa peptide binding, 2 h; inhibition, % at 21.7 µM; 220,000 compounds, 1.5% hits;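 active means compounds that cut the protein-peptide binding signal by more than 50% relative to plate controls in a single-dose test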;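 further: His-tagged Mcl-1 with rhodamine Noxa BH3 peptide and terbium anti-His antibody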
Target sequence (Q07820 whole entry, looked up): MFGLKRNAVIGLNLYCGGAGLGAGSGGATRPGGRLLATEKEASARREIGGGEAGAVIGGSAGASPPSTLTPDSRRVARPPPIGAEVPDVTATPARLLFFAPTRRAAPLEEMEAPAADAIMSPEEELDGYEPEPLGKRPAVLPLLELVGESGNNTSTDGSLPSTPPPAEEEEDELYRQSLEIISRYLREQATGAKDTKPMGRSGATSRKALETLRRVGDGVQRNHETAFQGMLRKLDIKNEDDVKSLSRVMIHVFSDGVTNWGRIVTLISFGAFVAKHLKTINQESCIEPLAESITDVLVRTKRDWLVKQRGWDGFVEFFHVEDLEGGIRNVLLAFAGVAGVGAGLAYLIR
Mcl-1 Bim block – human Bim-Mcl-1 interaction inhibition. Bead-based flow cytometry, Bim peptide-Mcl-1 binding. inhibition, % at 10 µM. 190,000 compounds, 0.1% hits. AID 1009; in the data active means inhibition above about 40%
MCL1 BIM primary – disrupts human MCL1 binding to BIM-BH3 peptide; Q07820; GST-MCL1 / FITC-Bim-BH3 fluorescence polarization; inhibition, % at 10.9 µM; 320,000 compounds, 0.68% hits;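 active means inhibition above the mean inhibition of all tested compounds plus 3 SD, set per campaign, cut at about 40% in these data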;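 further: higher means more loss of mP so more displacement of Bim peptide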
GLD-1 RNA inh – GLD-1-TGE RNA interaction inhibition (C. elegans). Q17339. 320,000 compounds, 0.44% hits. purified GLD-1 + fluorescein TGE RNA, fluorescence polarization. inhibition, % at 5.96 µM;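 active means percent inhibition above a per-plate cutoff, the plate mean of test compounds plus 3 SD, cut at about 30% in these data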
Bcl-xL primary – blocks human Bcl-xL binding to Bim BH3 peptide; inhibition, % at 10.9 µM; GST-Bcl-xL / FITC-Bim BH3 peptide fluorescence polarization; Q07817; 320,000 compounds, 0.7% hits;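 active means inhibition above the mean of all tested compounds plus 3 SD, cutoff set per campaign, cut at about 30% in these data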;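 further: inhibitors lower millipolarization by displacing the labeled peptide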
Target sequence (Q07817 whole entry, looked up): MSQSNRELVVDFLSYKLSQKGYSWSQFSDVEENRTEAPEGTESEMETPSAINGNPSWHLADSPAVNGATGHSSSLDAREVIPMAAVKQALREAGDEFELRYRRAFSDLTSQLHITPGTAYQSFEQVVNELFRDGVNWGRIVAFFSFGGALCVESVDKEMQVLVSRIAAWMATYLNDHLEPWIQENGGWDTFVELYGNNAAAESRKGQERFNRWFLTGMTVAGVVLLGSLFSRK
Mcl1-Bid inh – disrupts binding of human Mcl-1 to Bid peptide; Q07820; TR-FRET Mcl-1/Bid-Dy647 peptide binding, 1536-well; inhibition, % at 21.7 µM; 220,000 compounds, 0.97% hits;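 active means compounds that cut the binding signal by more than half at the single screening dose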;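 further: His-tagged Mcl-1 with europium anti-His antibody binding Bid BH3 peptide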
Numbers stand for hits.

What do the screens show for `COc1cc(/C=C(/C#N)c2nc3ccccc3[nH]2)ccc1OCC(=O)Nc1ccccc1C`?
Mcl1-Noxa inh: inactive; Mcl-1 Bim block: inactive; MCL1 BIM primary: inactive; GLD-1 RNA inh: inactive; Bcl-xL primary: inactive; Mcl1-Bid inh: 67.4

What do the screens show for `CSc1cccc(NC(=O)C2CCN(S(=O)(=O)c3ccc4c(c3)NC(=O)CO4)CC2)c1`?
MCL1 BIM primary: inactive; GLD-1 RNA inh: inactive; Bcl-xL primary: inactive

Results for COc1ccc2[nH]cc(C3N4CC5(C)CN3CC(C)(C4)C5=O)c2c1 (stereo unspecified) ?
Mcl1-Noxa inh: inactive; Mcl-1 Bim block: inactive; MCL1 BIM primary: inactive; GLD-1 RNA inh: inactive; Bcl-xL primary: inactive; Mcl1-Bid inh: 55

How did O=C(O)c1cccc(NC(=S)N/N=C/c2ccccc2OCc2cccc(Br)c2)c1 do in these assays?
Mcl1-Noxa inh: 56; Mcl-1 Bim block: inactive; Mcl1-Bid inh: inactive

How did CC(C)c1nnc(NC(=O)CSc2ncn[nH]2)s1 do in these assays?
Mcl1-Noxa inh: 53; Mcl-1 Bim block: inactive; MCL1 BIM primary: inactive; GLD-1 RNA inh: inactive; Bcl-xL primary: inactive; Mcl1-Bid inh: inactive

What do the screens show for `CCOc1ccccc1N1CCN(CC(=O)NC(C)c2ccccc2)CC1` (stereo unspecified)?
MCL1 BIM primary: inactive; GLD-1 RNA inh: inactive; Bcl-xL primary: inactive

Results for Cc1ccc2cc(/C=N/NC(=O)[C@H]3C[C@@H]3c3ccccc3)c(Cl)nc2c1 ?
Mcl1-Noxa inh: inactive; Mcl-1 Bim block: inactive; MCL1 BIM primary: inactive; GLD-1 RNA inh: inactive; Bcl-xL primary: inactive; Mcl1-Bid inh: inactive

Results for O=C(C1CCCC1)N1CCN=C1SCc1cccc([N+](=O)[O-])c1 ?
Mcl1-Noxa inh: inactive; Mcl-1 Bim block: inactive; MCL1 BIM primary: inactive; GLD-1 RNA inh: inactive; Bcl-xL primary: inactive; Mcl1-Bid inh: inactive

How did COc1cc(C(=O)NCC(=O)N/N=C/c2ccc(-c3cccc([N+](=O)[O-])c3)o2)cc(OC)c1OC do in these assays?
MCL1 BIM primary: inactive; GLD-1 RNA inh: inactive; Bcl-xL primary: inactive

Results for O=S(=O)(Nc1cc2nc3ccccc3nc2n1Cc1ccccc1)c1ccc(Cl)cc1 ?
Mcl1-Noxa inh: inactive; Mcl-1 Bim block: inactive; MCL1 BIM primary: inactive; GLD-1 RNA inh: 40; Bcl-xL primary: inactive; Mcl1-Bid inh: inactive

What do the screens show for `CC1=C(C#N)c2nc(N)c(C#N)c(C)c2/C1=C\c1ccc(OCC(=O)O)c(Cl)c1`?
Mcl1-Noxa inh: 57.1; MCL1 BIM primary: inactive; GLD-1 RNA inh: inactive; Bcl-xL primary: 36.5; Mcl1-Bid inh: inactive

How did CC[C@@]1(O)C(=O)OCc2c1cc1n(c2=O)Cc2cc3c(N)cccc3nc2-1 do in these assays?
Mcl1-Noxa inh: inactive; MCL1 BIM primary: inactive; GLD-1 RNA inh: inactive; Bcl-xL primary: inactive; Mcl1-Bid inh: inactive

How did CC(=O)c1ccc2c(c1)C1C=CCC1C(C(=O)O)N2 (stereo unspecified) do in these assays?
Mcl1-Noxa inh: 74; Mcl-1 Bim block: inactive; Mcl1-Bid inh: inactive

What do the screens show for `CCCCCCC(=O)O`?
GLD-1 RNA inh: inactive

What do the screens show for `CC1CCCCC1NC(=O)COC(=O)c1c2c(nc3ccccc13)/C(=C/c1ccco1)CC2` (stereo unspecified)?
Mcl1-Noxa inh: 52; Mcl-1 Bim block: inactive; MCL1 BIM primary: inactive; GLD-1 RNA inh: inactive; Bcl-xL primary: inactive; Mcl1-Bid inh: inactive

Results for CCN(CC)S(=O)(=O)c1cc([N+](=O)[O-])ccc1N=Nc1c(O)[nH]c2ccccc12 ?
Mcl1-Noxa inh: inactive; Mcl-1 Bim block: inactive; MCL1 BIM primary: inactive; GLD-1 RNA inh: inactive; Bcl-xL primary: inactive; Mcl1-Bid inh: 51

How did O=C(NC(=S)NCc1cccnc1)c1ccc([N+](=O)[O-])cc1 do in these assays?
Mcl1-Noxa inh: inactive; Mcl-1 Bim block: inactive; MCL1 BIM primary: inactive; GLD-1 RNA inh: inactive; Bcl-xL primary: inactive; Mcl1-Bid inh: 71

What do the screens show for `O=C(Nc1ccc(S(=O)(=O)Nc2nccs2)cc1)c1cccc(N2C(=O)c3ccccc3C2=O)c1`?
Mcl1-Noxa inh: 53.4; Mcl-1 Bim block: inactive; MCL1 BIM primary: inactive; GLD-1 RNA inh: inactive; Bcl-xL primary: inactive; Mcl1-Bid inh: inactive

How did C=C(C)C(=O)Nc1cccc(C2=NOC3(C2)C[C@@H](C(N)=O)N(C(=O)C(=C)C)C3)c1 (stereo partly specified) do in these assays?
Mcl1-Noxa inh: 82; MCL1 BIM primary: inactive; GLD-1 RNA inh: inactive; Bcl-xL primary: inactive; Mcl1-Bid inh: inactive

How did CC1=Nc2ccc(C)cc2/C1=C/c1c(N)n2c(S(=O)(=O)C(C)C)nsc2nc1=O do in these assays?
Mcl1-Noxa inh: 81; Mcl-1 Bim block: inactive; Mcl1-Bid inh: inactive

Results for CCN(C(=O)CN1C(=O)CN(C)C1=O)c1cccc2ccccc12 ?
GLD-1 RNA inh: inactive

How did CC1CCCCN1CCNC(=O)c1cc2c(=O)n(C)c3ccccc3c2n1C (stereo unspecified) do in these assays?
Mcl1-Noxa inh: inactive; Mcl-1 Bim block: inactive; MCL1 BIM primary: inactive; GLD-1 RNA inh: inactive; Bcl-xL primary: 34; Mcl1-Bid inh: inactive

How did COc1ccc(/C=N/n2c(-c3n[nH]c4c3CCC4)n[nH]c2=S)cc1OC do in these assays?
Mcl1-Noxa inh: 65.1; Mcl-1 Bim block: inactive; MCL1 BIM primary: inactive; GLD-1 RNA inh: inactive; Bcl-xL primary: inactive; Mcl1-Bid inh: inactive

How did CCOC(=O)COc1ccc2ccccc2c1/C=C/[N+](=O)[O-] do in these assays?
Mcl1-Noxa inh: inactive; Mcl-1 Bim block: inactive; MCL1 BIM primary: inactive; GLD-1 RNA inh: inactive; Bcl-xL primary: inactive; Mcl1-Bid inh: inactive

Results for CN(Cc1c(O)ccc2c1oc(=O)c1ccccc12)C1CCCCC1 ?
Mcl1-Noxa inh: inactive; Mcl-1 Bim block: inactive; MCL1 BIM primary: inactive; GLD-1 RNA inh: inactive; Bcl-xL primary: inactive; Mcl1-Bid inh: 65

Results for CCCC1(C(=O)OCC)NC(c2cc(OC)c(OC)c(OC)c2)C2C(=O)N(CC)C(=O)C21 (stereo unspecified) ?
Mcl1-Noxa inh: inactive; Mcl-1 Bim block: 81; MCL1 BIM primary: inactive; GLD-1 RNA inh: inactive; Bcl-xL primary: inactive; Mcl1-Bid inh: inactive

What do the screens show for `CCc1nc2oc3ccccc3c(=O)c2c(=O)n1-c1ccc(C)cc1`?
Mcl1-Noxa inh: 54; MCL1 BIM primary: inactive; GLD-1 RNA inh: inactive; Bcl-xL primary: inactive; Mcl1-Bid inh: inactive

How did O=C1/C(=C\c2ccco2)SC(=S)N1C1CCCCC1 do in these assays?
MCL1 BIM primary: inactive; GLD-1 RNA inh: inactive; Bcl-xL primary: inactive

Results for COc1ccc(CCNC(=O)/C(C#N)=C2\N=C(NC(=O)c3ccco3)c3ccccc32)cc1 ?
Mcl1-Noxa inh: inactive; MCL1 BIM primary: inactive; GLD-1 RNA inh: inactive; Bcl-xL primary: inactive; Mcl1-Bid inh: inactive

What do the screens show for `Cc1ccc(-n2c(O)c(C=Nc3ccccc3-c3n[nH]c(=S)[nH]c3=O)c3ccccc3c2=O)cc1C`?
Mcl1-Noxa inh: 101; Mcl-1 Bim block: inactive; Mcl1-Bid inh: inactive

Results for CC(=O)Nc1sc(N/N=C/c2ccc(C)cc2)nc1-c1ccc(C)cc1 ?
Mcl1-Noxa inh: inactive; MCL1 BIM primary: inactive; GLD-1 RNA inh: inactive; Bcl-xL primary: inactive; Mcl1-Bid inh: inactive

Results for CCOC(=O)CSC(=S)NC(=O)c1ccc(OC)cc1 ?
Mcl1-Noxa inh: 56; Mcl-1 Bim block: inactive; MCL1 BIM primary: inactive; GLD-1 RNA inh: inactive; Bcl-xL primary: inactive; Mcl1-Bid inh: inactive

Compound activity (PubChem BioAssay)
